Results as given in PubChem BioAssay AID1159580 (chemical genetic matrix, 2015).
Out of some 5,500 compounds screened, about 2,000 (36%) were called active. Inconclusive results (about 18%) are left out. Cut-off read from the data, not from the text of the source: active = normalized growth mostly below about 0.91 (no sharp cut-off); inconclusive = no clear call, values can overlap the other calls; inactive = mostly above about 0.92. Some of the results follow.

Experiment: chemical genetic growth profiling, strain panel (AID 1159580);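 note: tested at 20 µM; growth read once vehicle control cultures reached saturation at 30 °C; 1 = growth at the plate median or of vehicle wells; lower values mean less growth of the strain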
Conditions: S. cerevisiae deletion strains, growth OD

Measured: normalized growth

CCCn1c(=O)c2c(ncn2C)n(CCC)c1=O
active: locus YAL040C, strain CLN3, hits give low values 1.13 [resistant]
inactive: locus YAL013W, strain DEP1, hits give low values 0.983 | locus YCL061C, strain MRC1 (second series), hits give low values 1 | locus YDR150W, strain NUM1, hits give low values 1.02 | locus YDR363W, strain ESC2, hits give low values 0.964 | locus YER002W, strain NOP16, hits give low values 0.999 | locus YGR078C, strain PAC10, hits give low values 0.986 | locus YNL128W, strain TEP1, hits give low values 0.992 | locus YNL175C, strain NOP13, hits give low values 1 | locus YNL197C, strain WHI3, hits give low values 1 | locus YNL224C, strain SQS1, hits give low values 0.988 | locus YNL322C, strain KRE1, hits give low values 0.994 | locus YOR083W, strain WHI5 (second series), hits give low values 0.981 | locus YPL241C, strain CIN2, hits give low values 1.01
